Laboratory results as given in ChEMBL document CHEMBL1157539, “Thousands of chemical starting points for antimalarial lead identification” (Nature, 2010).

tested on: Plasmodium falciparum; assay: GSK_TCMDC: Inhibition of Plasmodium falciparum 3D7 in whole red blood cells, using parasite LDH activity as an index of growth. Test compounds present at 2uM; assay type: functional

| SMILES | Inhibition |
| --- | --- |
| CCCS(=O)(=O)c1nc(S(=O)(=O)c2ccc(Cl)cc2)c(N2CCCCC2)s1 | 87% |
| COc1ccc(CNc2nccc3ccc(-c4ccc5nccn5c4)cc23)cc1.O=C(O)C(F)(F)F | 95% |
| CCCC(C)NC(=O)[C@H]1CNCCN1C(=O)CCCc1ccccc1.O=C(O)C(F)(F)F (stereo not given in full) | 96% |
| Cc1cc(O)c(-c2ccc(Sc3ccc(Cl)cc3)cc2)c(C)n1 | 92% |
| COc1ccc2nccc([C@@H](O)CN3CCC(NCc4cc5c(F)ccc(F)c5[nH]4)CC3)c2n1.CS(=O)(=O)O | 100% |
| COc1ccc2nccc(N3C[C@H]4C[C@@H]3CN4CCNCc3ccc4c(n3)NC(=O)CS4)c2n1.Cl | 99% |
| Cc1cc(NC(=O)c2ccc(S(=O)(=O)N(Cc3ccccc3)C(C)C)cc2)no1 | 87% |
| Nc1ncc(-c2cn[nH]c2)cc1-c1nc2ccc(Cl)cc2[nH]1 | 100% |
| Cc1cccc(-c2nn(-c3ccccc3)cc2C(=O)Nc2nnc(C)o2)c1 | 84% |
| O=C(c1ccc(F)c(F)c1)N1CCOC(CCN2CCC(c3ccccc3)CC2)(c2ccc(Cl)c(Cl)c2)C1 (stereo not given) | 89% |
| CS(=O)(=O)NCCCNCc1ccc(-c2ccc(-c3nc4cc(C(F)(F)F)ccc4[nH]3)cc2)cc1.O=C(O)C(F)(F)F | 100% |
| CC(NC(=O)c1ccc(O)c(-c2ccc(Cl)c(Cl)c2)c1)C(=O)NCCN1CCOCC1 (stereo not given) | 87% |
| O=C(Nc1ccc(-c2cccc(-c3nc4ccccc4[nH]3)c2)cc1)Nc1ccc2c(c1)OCO2 | 100% |
| O=C(NCc1cccc(F)c1)Nc1ccc(-c2ccc(-c3nc4cc(C(F)(F)F)ccc4[nH]3)cc2)cc1 | 100% |
| COc1cc2nc(N3CCC(CNC(=O)c4ccc(OC(F)(F)F)cc4)CC3)nc(N)c2cc1OC.O=C(O)C(F)(F)F | 100% |
| COc1cccc2cc(C(=O)N[C@@H](CC(C)C)C(=O)N[C@H](/C=N/NC(=O)Cc3cccnc3)CCc3ccccc3)oc12 | 82% |
| O=C(NCc1ccc(Cl)c(Cl)c1)c1cccc(C2CCCN(Cc3ccc4[nH]cnc4c3)C2)c1 (stereo not given) | 95% |
| COc1cc2c(cc1S(=O)(=O)c1ccc(NC(=O)c3cccc(C(F)(F)F)c3)cc1)CCN(C)CC2 | 92% |
| O=C(NCc1ccc(C(=O)NCc2cccc3ccccc23)cc1)c1ccc(O)c(-c2ccc(Cl)c(Cl)c2)c1 | 100% |
| O=C(c1cccc(-c2noc(C(F)(F)F)n2)c1)N1CCN(c2nsc3ccccc23)CC1 | 90% |

| SMILES | Inhibition |
| --- | --- |
| CCOc1c(OC)ccc2c1CCN(CCN1CCC(NC(=O)c3ccc(-c4cccc(C(F)(F)F)c4C(F)(F)F)cc3)CC1)C2 | 100% |
| Cc1cc(C(F)(F)F)n2nc(C(=O)N(Cc3cncn3Cc3cccc(F)c3)CC3CC3)cc2n1 | 100% |
| CCNc1cc(C(=O)N[C@@H](Cc2cccc(F)c2)[C@H](O)CNC(C)CCCC(C)C)cc(N2CCCCS2(=O)=O)c1.Cl (stereo not given in full) | 98% |
| CC(CCc1ccccc1)NCC(O)c1cccc([N+](=O)[O-])c1 (stereo not given) | 97% |
| CCOc1cc(N)c2nc3ccc([N+](=O)[O-])cc3cc2c1 | 100% |
| CCOC(=O)c1ccc(NC(=O)Nc2cccc(-c3cccc(-c4nc5cccc(C)c5[nH]4)c3)c2)cc1 | 100% |
| COc1ccc2[nH]ccc(=NN=Cc3cccc(Cl)c3)c2c1 | 100% |
| CN(C)CCN(Cc1ccccc1)c1ccc([N+](=O)[O-])cc1C(F)(F)F.O=C(O)C(F)(F)F | 96% |
| N=C(N)NC(=O)Nc1cc(Cl)c(Cl)c(Br)c1 | 99% |
| O=C(NC1CCN(Cc2ccccc2)CC1)c1ccc(-c2nc3cc(F)c(F)cc3[nH]2)s1 | 100% |
| CCC(=O)Nc1ccc(C(O)CN2CCC3(C=Cc4ccccc4O3)CC2)cc1 (stereo not given) | 93% |
| O=C(NC1CCN(Cc2cccc(C(F)(F)F)c2)CC1)c1ccc(-c2cccc(Cl)c2)s1.O=C(O)C(F)(F)F | 89% |
| CCCCCCCc1c(C)nc2cc(OC)ccc2c1O | 99% |
| O=C(Nc1ccccc1C(F)(F)F)Nc1nn(Cc2c(F)cccc2Cl)cc1Br | 100% |
| COc1cc2nc(N3CCN(c4nc(N)c5cc(OC)c(OC)cc5n4)CC3)nc(N)c2cc1OC | 100% |
| Cc1cc(C)cc(OCC(O)CN(Cc2cc(Cl)cc(Cl)c2)C(=O)Nc2ccc(Cl)cc2)c1 (stereo not given) | 97% |
| Cc1cc(CN2C(=O)C(c3ccccc3)(c3ccccc3)N=C2N)c(C(F)(F)F)o1 | 97% |
| O=[N+]([O-])c1ccc2c(c1)c1ccccc1n2Cc1ccccc1O | 93% |
| O=S(=O)(c1cc2ccccc2s1)N(CCC(O)(C(F)(F)F)C(F)(F)F)Cc1cccc(O)c1 | 100% |
| CC(CN(C)C)C(=O)Nc1ccc(-c2cccc(-c3nc4cc(C(F)(F)F)ccc4[nH]3)c2)cc1 (stereo not given) | 100% |
